Reference: PubChem BioAssay AID743126 (The Scripps Research Institute Molecular Screening Center, 2013)
The whole screen tested about 370,000 compounds, of which about 2,100 (0.57%) were called active.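 The calls were made as follows: active = inhibition above mean plus 3 SD of compounds lying within the high and low control bounds (cut at about 19% in these data); inactive = the rest.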 The sample as a whole holds a higher share of actives than the screen did.

Target: Group 3 secretory phospholipase A2 (Homo sapiens) (UniProt Q9NZ20)
Experiment: human group III sPLA2 inhibitors, primary screen, biochemical, QFRET, BODIPY PC-A2 liposome substrate (AID 743126);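 also: 0% = median of test compound wells and 100% = no enzyme DMSO wells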
Settings: QFRET BODIPY PC-A2 liposome hydrolysis, fluorescence; at 12.2 µM; stronger effect = higher value

Group 3 secretory phospholipase A2 (Homo sapiens), sequence (Q9NZ20 whole entry, looked up): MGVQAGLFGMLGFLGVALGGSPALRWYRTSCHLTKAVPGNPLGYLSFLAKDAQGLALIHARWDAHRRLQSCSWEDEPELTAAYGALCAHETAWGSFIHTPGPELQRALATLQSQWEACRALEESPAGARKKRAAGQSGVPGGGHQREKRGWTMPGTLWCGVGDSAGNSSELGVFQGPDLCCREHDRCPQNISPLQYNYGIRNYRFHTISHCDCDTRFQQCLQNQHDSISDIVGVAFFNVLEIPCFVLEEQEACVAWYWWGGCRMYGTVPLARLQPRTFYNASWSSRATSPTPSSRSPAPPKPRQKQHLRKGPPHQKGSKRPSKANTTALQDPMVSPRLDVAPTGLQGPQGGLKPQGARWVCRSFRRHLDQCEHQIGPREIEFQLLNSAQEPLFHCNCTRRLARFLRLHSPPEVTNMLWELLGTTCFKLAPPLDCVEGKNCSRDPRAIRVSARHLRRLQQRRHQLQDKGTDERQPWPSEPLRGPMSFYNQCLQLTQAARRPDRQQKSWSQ

inhibition, inactive:
CCOC(=O)[C@@]12CCC3=C1N(CCC3)C(=O)[C@H](CC(=O)N1CCN(C(=O)c3ccco3)CC1)C2 8.67%
C[C@H]1CCC/C=C/C(=O)c2c(O)cc(O)cc2CC(=O)O1 4.76%
C=C(C)C#CC(Cc1ccccc1)N(CC1CC1)/C(N)=N/C(=O)OCc1ccccc1 (stereo unspecified) 7.88%
CCN(CC)C(=O)CC[C@@H]1CC[C@]2(CCCN(S(=O)(=O)C3CCCCC3)C2)O1 11.9%
CC(C)CNc1cccc2c1S(=O)(=O)N(Cc1cn(Cc3ccccc3C(F)(F)F)nn1)Cc1ccccc1O2 6.58%
O=C(Cc1c(Cl)cccc1Cl)NC1CC1 2.07%
Cc1cccc(C(=O)NC(=S)N(C)C2CCCCC2)c1 7.08%
O=S1(=O)c2ccc(Br)cc2OC[C@@H](Cc2ccccc2)N1Cc1cn(Cc2ccco2)nn1 -4.54%
CCCCCOC(=O)c1ccc(N2C(=O)C3C4C=CC(C4)C3C2=O)cc1 (stereo unspecified) -15.1%
CSC1=NCCN1C(=O)Cc1cccc2ccccc12 7.18%
O=C(NCCc1c[nH]c2ccccc12)OCc1cn(-c2c(F)cccc2F)nn1 -62.2%
O=C(NCc1ccco1)C1CCCN(S(=O)(=O)c2ccc(Cl)s2)C1 (stereo unspecified) -7.36%
CN(C)[C@H]1CCN(c2cccc3c2S(=O)(=O)N2CC[C@H](C2)O3)C1 -0.04%
COc1ccc(-n2c(SCC(=O)Nc3ccc4c(c3)OCCO4)nnc2-c2ccc(Cl)cc2)cc1 0.31%
COc1ccc(C(=O)CSc2nnc(-c3cnccn3)n2-c2ccc(C)cc2)cc1 -19.7%
O=C(NC1CCCC1)C1CSCCS(=O)(=O)N1Cc1ccccc1 (stereo unspecified) 2.48%
O=C1CC(c2ccc3c(c2)OCO3)N=C2N(CC3CC3)C/C(=C/c3ccccc3)N12 (stereo unspecified) -10.4%
CCCC1CCC2(CCCN2CCOC(=O)NCc2ccccc2)CC1 (stereo unspecified) 0.68%
COC(=O)[C@]12C[C@H](CC(=O)NCc3ccccc3)C(=O)N(CCC3=CCCCC3)C1=C[C@H](C(C)C)O[C@@H]2C1CC1 -0.06%
COC(=O)[C@H](C(C)C)N1CCc2nnn(Cc3ccc(C)cc3)c2-c2ccccc2S1(=O)=O -9.33%
Cc1cccc(N(Cc2ccccc2)C(=O)c2cc(S(=O)(=O)N3CCOCC3)ccc2F)c1 -1.09%
CCOc1ccc(Br)cc1S(=O)(=O)N1CCC(C(=O)O)CC1 5.01%
CCN(CC)C(=O)CSc1nc2ccccc2n1CC(=O)N1CCN(c2ccccc2OC)CC1 0.24%
Cc1ccc(C(=O)N(Cc2ccccn2)CC2CCCO2)cc1 (stereo unspecified) 1.49%
Cc1cc2cc(CNC(=O)c3cccs3)ccc2[nH]1 1.16%
CCOC(=O)[C@]12CCCC=C1N(Cc1ccc(OC)cc1)C(=O)[C@@H]2CC(=O)N1CCOCC1 3.77%
Cc1nn(C)c(C(=O)NNC(=S)NC2CCCCC2)c1Cl 4.69%
O=C(CSc1nnc(-c2cccs2)n1Cc1ccco1)c1ccc2c(c1)OCO2 -35.9%
COc1cc2c(cc1OC)C(c1ccccc1Br)NC(=O)C2 (stereo unspecified) 13.2%
Nc1[nH]c(C(=O)c2ccc(Br)cc2)c(-c2ccc3c(c2)OCO3)c1C(=O)NCCc1c[nH]c2ccccc12 -43.9%
CCOc1ccc(-n2c(SCC(=O)Nc3cc(C)c(NC(=O)c4ccccc4)cc3OC)nnc2-c2cccs2)cc1 -11.7%
Cc1nc(NC(=O)c2ccc3c(c2)OCCO3)ccc1Br 4.96%
N#Cc1ccc(OC[C@@H](O)CN2CCC(C(O)(c3ccccc3)c3ccccc3)CC2)c(F)c1 -15.8%
COP(=O)(O)CNC(=O)OCc1ccccc1 2.13%
O=C(N/N=C1\CCSC1)c1cc(Cl)ccc1O 13.2%
COc1ccc(C(=O)NN2C(=O)C3C(c4ccccc4)C=CC(c4ccccc4)C3C2=O)cc1 (stereo unspecified) -36.3%
C/C(=N\NC(=O)COc1c(C)cccc1C)c1cccs1 2.47%
O=S1(=O)c2c(cccc2N2CC[C@H](O)C2)O[C@@H]2CCN1C2 4.99%
COC(=O)[C@]12C[C@H](CC(=O)N3CCN(C(=O)C4CC4)CC3)C(=O)N(CCC3=CCCCC3)C1=C[C@H](C(C)C)O[C@@H]2C1CC1 4.41%
CC(C)CNC(=S)NNC(=O)c1nn(C)cc1Cl 17.9%
Fc1ccc2nc(COCc3nc4ccc(F)cc4[nH]3)[nH]c2c1 -3%
C=CCN1C(=O)[C@@H](CC(=O)NCCCOCCCC)[C@]2(C(=O)OCC)CCCCC/C=C/12 -8.97%
FC(F)(F)c1cccc(Cn2ccc3ccc(-c4ccc5ccn(Cc6ccccc6)c5c4)cc32)c1 -7.36%
O=S1(=O)c2ccc(N3CCN(Cc4ccccc4F)CC3)cc2Oc2ccccc2CN1Cc1cn(Cc2ccc(Cl)cc2)nn1 -0.32%
COc1cccc(CNC(=O)CCN2C(=S)NC(C)(C)CC2C)c1 (stereo unspecified) 6.8%
CCC(=O)c1c(CC)c2n3c1=CC[C@H]3CC(Br)C=2 (stereo partly specified) 1.91%
COC(=O)[C@]12C[C@H](CC(=O)N3CCOCC3)C(=O)N(Cc3ccc(Cl)cc3Cl)C1=C[C@H](COCc1ccccc1)O[C@@H]2C -3.17%
O=C(NNC(=S)NCCCN1CCOCC1)c1ccncc1 -1.42%
CCOC(=O)NC(=O)C(=CNc1cccc(OC)c1)C(=O)NC(=O)OCC 5.9%
COC(=O)[C@@]12CCCCC3=C1N(CCC3)C(=O)[C@H]2CC(=O)NCc1cccc2ccccc12 -12%
COc1cccc(CNC(=O)C2CCCN(c3nc4ccccc4o3)C2)c1OC (stereo unspecified) 10.2%
CCN(CC(=O)NCCc1ccccc1)S(=O)(=O)c1ccccc1 0.93%
COc1cccc(NC(=O)CCNS(=O)(=O)c2ccc3c(c2)oc(=O)n3C)c1 5.16%
Cc1ccccc1NC(=O)C1CCN(C(=O)NC2CCCCC2)CC1 -4.04%
Cc1ccc(NC(=O)C2CC2c2ccccc2)cc1 (stereo unspecified) -0.8%
COC(=O)CC1CCc2cc(C)cc(C(CC(C)C)NC(=O)[C@H](CC(C)C)NC(=O)OCc3ccccc3)c2O1 (stereo partly specified) -3.39%
CC(C)(C)C(=O)c1c(N)[nH]c(C(=O)c2ccccc2)c1-c1ccc(F)cc1 5.32%
COc1cc(C(=O)NCC(=O)NCCSc2ccc(Br)cc2)cc(OC)c1OC -0.46%
CCOC(=O)C1(Cc2cccc(OC)c2)CCCN(S(=O)(=O)c2cccnc2)C1 (stereo unspecified) 1.51%
O=C(CCCCCN1C(=O)C2C3C=CC(C3)C2C1=O)Nc1ccccn1 (stereo unspecified) -2.55%
COc1ccc(-n2c(COc3ccccc3)nnc2SCC(=O)Nc2ccc3c(c2)OCO3)cc1 -23.7%
CCOc1ccc(/C=N\NC(=O)c2c(C)nc3cc(C)ccn23)cc1 1.86%
Cc1nnc(SCCCn2c(N3CCCCC3)nc3c2c(=O)[nH]c(=O)n3C)s1 -3.33%
COC(=O)C12C=C3CC(c4ccccc4)=C3C(=O)N1Cc1[nH]c3ccccc3c1C2 (stereo unspecified) -7.07%
CC(C)CNC(=O)OCc1cn(Cc2ccc(F)cc2)nn1 1.52%
Cc1ccccc1NC(=O)Cn1nnc(-c2ccccc2F)n1 -6.88%
Cc1ccc(-n2c(SCC(=O)Nc3ccc(S(=O)(=O)Nc4nccs4)cc3)nnc2-c2cccnc2)cc1 -21.7%
Cc1cccc(-n2cnc(C(=O)Nc3cccnc3)c2)n1 8.64%
COc1ccccc1C(=O)NC1CCCCN(C(C)C)C1=O (stereo unspecified) 12.1%
COc1ccc(Cn2ccc3ccc(-c4ccc5ccn(Cc6ccccc6C)c5c4)cc32)cc1 3.9%
C=CCN1C(=O)[C@H](CC(=O)N2CCN(C(=O)OCC)CC2)[C@@]2(C(=O)OCC)CCCC=C12 -3.08%

inhibition, active:
Cc1nnc(Sc2nc3c(c(=O)[nH]c(=O)n3C)n2Cc2ccccc2)s1 19.7%
O=C1C(=O)N(Cc2ccc(-c3ccsc3)cc2)c2ccc(OC(F)(F)F)cc21 26%
CC1=CC(C)(C)NC(=S)N1c1ccccc1 20.1%
Nc1ccc2c(c1)C(O)c1ccc(Cl)cc1-2 (stereo unspecified) 19.6%
COc1ccccc1OCC(=O)OCn1c(SC)nnc(C)c1=O 21.3%
COc1cc(/C=N/n2c(C)n[nH]c2=S)ccc1OCc1ccccc1 20.9%
Cc1ccc2sc(NNC(=O)c3ccc4c(c3)OCCO4)nc2c1C 39.7%
Oc1ccc2ccccc2c1N=Nc1nccs1 19.4%
CCNC(=S)Nc1ccc(OC(F)(F)F)cc1 20.4%
NC(Cc1ccccc1)c1csc(Nc2cc(Oc3ccccc3)ncn2)n1 (stereo unspecified) 30.9%
O=C(/C=C/c1c(Cl)cccc1Cl)NCc1ccccc1 20%
O=C(NC(=S)Nc1ncccn1)c1ccccc1Br 20.2%
Cc1ccc(NC(=S)NNC(=O)CSc2nnc(SCc3ccccc3Cl)s2)cc1 19.7%
O=C(COc1ccc(S(=O)(=O)NCc2ccccc2)cc1)N1CCOCC1 20.9%
Cc1cc(-n2nc(C)cc2C)n2ncc(-c3ccccc3)c2n1 21.3%
